# This is part of a sample that, as a whole, favours compounds with a hit. Of some 83,000 tested, about 20% had one in any assay.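 How to read the values: 0–100, growth inhibition (40 = 60% inhibited); 0, no net growth; -100 to 0, cell death (-40 = 40% of starting cells died; -100 = all dead).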 A number with no mark means an inactive call. Active and inactive are the calls of the source. How the source made its calls: active means growth percent below 10; inactive means the rest.
# What was measured:
# Experiment in all cases: NCI-60 one-dose screen, 48 h (100 = growth as untreated, 0 = no growth, -100 = all killed)
# Conditions in all cases: 10 µM unless noted
# SK-MEL-2 melanoma = tested on: SK-MEL-2 melanoma
# EKVX NSCLC = tested on: EKVX NSCLC
# SN12C renal = tested on: SN12C renal
# UO-31 renal = tested on: UO-31 renal
# TK-10 renal = tested on: TK-10 renal
# ACHN renal = tested on: ACHN renal
# CAKI-1 renal = tested on: CAKI-1 renal
# A498 renal = tested on: A498 renal
# CCRF-CEM leukemia = tested on: CCRF-CEM leukemia
# MOLT-4 leukemia = tested on: MOLT-4 leukemia
# SR leukemia = tested on: SR leukemia
# RPMI-8226 leukemia = tested on: RPMI-8226 leukemia
# OVCAR-8 ovarian = tested on: OVCAR-8 ovarian
# OVCAR-5 ovarian = tested on: OVCAR-5 ovarian
# OVCAR-4 ovarian = tested on: OVCAR-4 ovarian
# SK-OV-3 ovarian = tested on: SK-OV-3 ovarian
# IGROV1 ovarian = tested on: IGROV1 ovarian
# OVCAR-3 ovarian = tested on: OVCAR-3 ovarian
# NCI/ADR-RES ovarian = tested on: NCI/ADR-RES ovarian
# HS 578T breast = tested on: HS 578T breast
SMILES,growth (SK-MEL-2 melanoma),growth (EKVX NSCLC),growth (SN12C renal),growth (UO-31 renal),growth (TK-10 renal),growth (ACHN renal),growth (CAKI-1 renal),growth (A498 renal),growth (CCRF-CEM leukemia),growth (MOLT-4 leukemia),growth (SR leukemia),growth (RPMI-8226 leukemia),growth (OVCAR-8 ovarian),growth (OVCAR-5 ovarian),growth (OVCAR-4 ovarian),growth (SK-OV-3 ovarian),growth (IGROV1 ovarian),growth (OVCAR-3 ovarian),growth (NCI/ADR-RES ovarian),growth (HS 578T breast)
O=C(c1ccc(O)cc1)[C@@H]1CN[C@@]2(C(=O)Nc3ccccc32)[C@H]1c1ccc(F)cc1,104%,91.9%,98.6%,77.3%,123%,94.5%,106%,112%,99.2%,90.5%,87.5%,95.4%,99.2%,104%,102%,115%,95.3%,117%,99.2%,–
Nc1ccccc1NC(=O)c1ccc(NC(=O)C/C=C/c2cccnc2)cn1,15.9%,52.9%,25.2%,0.829% (active),17.4%,26.1%,29.2%,-35.3% (active),15.8%,17.3%,28.2%,-12% (active),21.5%,26%,32.9%,29.4%,16.7%,22.7%,19%,–
N=c1c2cc(-c3ccccc3)oc2ncn1/N=C/c1ccc(Cl)cc1,101%,84.7%,62.6%,94%,112%,34.3%,97.7%,99.7%,71.2%,88.2%,35.3%,80.9%,95.7%,51.7%,17.1%,99.7%,53.5%,6.82% (active),49.6%,–
CC1=N[C@@H]2CN(C(=O)OC(C)(C)C)C[C@@H]2n2c1cc1ccccc1c2=O,102%,103%,97.1%,74.9%,123%,92.6%,80.2%,114%,105%,106%,99.9%,101%,101%,107%,107%,92.5%,107%,–,100%,101%
COc1ccc(-c2nn(-c3ccc(S(C)(=O)=O)cc3)cc2/C=N/O)cc1,109%,104%,98.9%,97%,124%,95.3%,111%,116%,99.6%,103%,107%,102%,101%,101%,113%,108%,106%,–,107%,108%
CCNC(=O)N1CCc2cc(OC)c(OCCc3ccc(OC)cc3)cc2C1c1ccc(OC)cc1C (stereo unspecified),19%,45.5%,30.2%,30%,38.1%,26.9%,26.9%,-11.1% (active),36.3%,21.2%,4.44% (active),13.6%,27.6%,35.9%,50.3%,45.9%,27.8%,–,12.3%,1.32% (active)
COCCNc1ccc2ncc(C#Cc3cncc(C(=O)Nc4ccc(CN5CCN(C)CC5)c(C(F)(F)F)c4)c3)n2n1,-90.5% (active),-23.2% (active),-6.14% (active),-40% (active),-43.3% (active),1.57% (active),-40.3% (active),-98% (active),11.2%,5.84% (active),-6.69% (active),-26.7% (active),-5.34% (active),3.94% (active),-10.6% (active),-63% (active),-12% (active),–,43.9%,-33.9% (active)
CN(C)CCN(C)c1ccc2ncc(C#Cc3cncc(C(=O)Nc4ccc(CN5CCN(C)CC5)c(C(F)(F)F)c4)c3)n2n1,84.5%,86.9%,36.1%,68.7%,134%,47.2%,58.1%,112%,7.73% (active),3.55% (active),-17.4% (active),-33.9% (active),63.6%,91.5%,-0.365% (active),118%,45.5%,–,37.1%,59.9%
O=C(c1ccc(O)c(C(=O)N2Cc3ccc(OCCC[P+](c4ccccc4)(c4ccccc4)c4ccccc4)cc3C2)c1)N1Cc2cccc(F)c2C1,65.2%,70.3%,88.6%,80.6%,100%,101%,93.1%,85.7%,57.4%,108%,54.5%,31.8%,77.5%,102%,91.4%,114%,43.8%,–,–,72.4%
c1n[nH]cc1-c1nc2ccc3[nH]ncc3c2c2c1CCCC2,-20.7% (active),42.1%,15.1%,11.9%,15.1%,10.8%,0.509% (active),-14.2% (active),28.1%,24.6%,-9.78% (active),41.5%,23.5%,43.9%,54.1%,-19.6% (active),20.8%,–,51.1%,-4.89% (active)
CS(=O)(=O)c1ccc(-c2nn(-c3ccccc3)cc2/C=N/NC(=O)c2nc(N)n[nH]2)cc1,108%,90.3%,94.7%,96.8%,110%,93.7%,96.6%,101%,43.7%,67.1%,69.7%,83.3%,101%,94.8%,103%,112%,90.8%,–,98.9%,111%
COc1ccc(N2C(=O)c3cc(Cl)ccc3NC2SCc2ccccc2)cc1 (stereo unspecified),98.9%,91.6%,91.5%,63.8%,96.2%,101%,81.8%,84.7%,92.2%,84.5%,103%,107%,94.8%,102%,94.7%,101%,–,105%,99.1%,106%
COC(=O)c1ccc(NC2=C/C(=N/S(=O)(=O)c3ccc(C(=O)O)cc3)c3ccccc3C2=O)cc1,4.1% (active),88.3%,-71.3% (active),-1.04% (active),156%,-11.2% (active),20.4%,119%,4.48% (active),-15% (active),0.0887% (active),2.88% (active),9.15% (active),18.8%,-56.5% (active),106%,–,-28.6% (active),4.23% (active),–
O=C(Nc1nc2ccc([N+](=O)[O-])cc2s1)Nc1ccccc1Br,48.1%,35.3%,23.4%,43.4%,81.1%,47.3%,64.1%,21.4%,37.6%,27.1%,23.2%,6.15% (active),51.4%,84.4%,12.2%,63.6%,–,–,52.1%,47.1%
O=c1c2ccccc2nc(COc2ccccc2)n1NS(=O)(=O)c1ccc(Cl)cc1,74.7%,74.8%,76.6%,62.7%,153%,92.8%,73.1%,63.3%,97%,69.5%,57.6%,95.6%,92%,91.2%,95.2%,–,61.7%,103%,73%,75%
COc1ccc(/C=N/NC2=NC3C(S2)N(C)C(=O)N3C)cc1 (stereo unspecified),29.9%,38.5%,44.3%,45%,76.2%,42.7%,24%,-17.5% (active),15.5%,20.3%,6.64% (active),10.5%,35.6%,50.4%,75.6%,28%,–,-17.1% (active),30.7%,0.337% (active)

# Reference: PubChem BioAssay (NCI)
